Experiments:
Assay in all cases: PBM binding z-score (relative to random genomic background probes); higher = stronger binding; sequences stand for … in GC…GCGATTGACAGCGTAGAATGAAGG
[1] = test system: FXR:RXRa (NR concentration 270 nM, RXRa partner concentration 90 nM)
Outline: (§1)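 Scanned fluorescence from custom Agilent 4×180K protein-binding microarrays was regression-normalized. Binding z-scores use random background probes as reference. Ligand-free nuclear receptor dimers were incubated on the arrays for 1 h and detected with antibodies against each partner (one per run).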

[2] = test system: LXRa:RXRa (NR concentration 270 nM, RXRa partner concentration 90 nM)
Outline: as §1

[3] = test system: LXRa homodimer (NR concentration 270 nM)
Outline: as §1

[4] = test system: LXRb:RXRa (NR concentration 270 nM, RXRa partner concentration 90 nM)
Outline: as §1

[5] = test system: LXRb homodimer (NR concentration 270 nM)
Outline: as §1

[6] = test system: PPARa:RXRa (NR concentration 270 nM, RXRa partner concentration 90 nM)
Outline: as §1

[7] = test system: PPARg:RXRa (NR concentration 180 nM, RXRa partner concentration 90 nM)
Outline: as §1

[8] = test system: PPARg:RXRa 270nM:90nM, anti-RXR (NR concentration 270 nM, RXRa partner concentration 90 nM)
Outline: as §1

[9] = test system: PPARg:RXRa 30nM:10nM, anti-RXR (NR concentration 30 nM, RXRa partner concentration 10 nM)
Outline: as §1

[10] = test system: PPARg:RXRa 90nM:30nM, anti-RXR (NR concentration 90 nM, RXRa partner concentration 30 nM)
Outline: as §1

Sequence | PBM binding z-score [1] | PBM binding z-score [2] | PBM binding z-score [3] | PBM binding z-score [4] | PBM binding z-score [5] | PBM binding z-score [6] | PBM binding z-score [7] | PBM binding z-score [8] | PBM binding z-score [9] | PBM binding z-score [10]
TCTAGTTGGTCAAATGTCACACACTCGAAATGCG | 0.894 | 0.965 | 0.736 | 1.29 | 0.913 | 2.93 | 5.26 | 6.74 | 5.88 | 7.55
GGAACGACGGCATTCGAGTTGATAGCATGGCGAT | -0.557 | -0.773 | -0.583 | -0.948 | -1.04 | -0.735 | 0.532 | -0.612 | -0.766 | -0.917
CCGACTGTGGCAGAAAGGTTACCATACCATCCGG | 0.385 | 0.528 | 0.0726 | 0.75 | -0.636 | 2.16 | 2.03 | 3.65 | 1.73 | 3.6
TCTCGGAGAACACGAAAGGTCAGAGCTCGACATC | 2.02 | 3.08 | 1.46 | 3 | -0.199 | 3.32 | 0.977 | 2.21 | 2.43 | 2.25
CGTCCAAGGTAATAGGAGGTCAGTGAAGACAGAT | 1.29 | 5.47 | 3.58 | 2.99 | -0.518 | 2.14 | 0.506 | 0.791 | -0.301 | 0.264
CCTACTGGGCCAGAGGTCATTGATTCCAATGCTC | 3.89 | 4.31 | 4.08 | 4.28 | 0.315 | 5.3 | 9.61 | 8.53 | 9.24 | 9.4
CAACCTAGGTCACAGAGGTCAAAGTCCGTGCGTA | 7.56 | 6.89 | 7.7 | 6.74 | 2.06 | 6.1 | 7.27 | 6.89 | 3.63 | 6.19
TCACATAGGTAATACAGGTGAAAGTCGGCATCTA | 0.672 | 0.976 | 0.424 | 0.83 | 0.142 | 1.66 | 1.04 | 2.47 | 3.63 | 3.03
CCGACTGGGGCAGAAAGGTGACCATACCATCCGG | -0.198 | -0.194 | -0.391 | -0.267 | -1.39 | 0.838 | 1.34 | 1.98 | -0.273 | 1.32
CCTAGAAGGCCAATCTGGGTCACTCAAGGCTTGA | 1.99 | 3.1 | -0.29 | 2.04 | -0.793 | 3.72 | 2.93 | 2.57 | 0.176 | 1.97
TTACCAAGGTGAAGGCCGTTGATCCCTCTGTAGA | 0.294 | 0.227 | -0.606 | 0.138 | -0.941 | 1.33 | 0.354 | 1.33 | 0.659 | 0.916
TCTTGTAGATCAAGCAAGTTAAGAAAGCCTGAGT | 0.00157 | -0.0687 | -0.36 | -0.0255 | -0.715 | 0.295 | -0.623 | 1.01 | 2.4 | 1.72
GCATATAGGTAATACAAGGTGAAAGTACGATTGT | 0.899 | 2.24 | 0.263 | 0.874 | -0.16 | 1.82 | 1.98 | 1.86 | 0.776 | 1.17
AGAACGAGGGCAATTAGTTGATAGCACGGGTGGC | 0.559 | 0.389 | -0.309 | 0.306 | -0.23 | 1.64 | 1.31 | 0.81 | -0.134 | 0.104
CAAACTAGGACACAGAGGTCAAAGTCCGTGCGTA | 5.53 | 5.78 | 6.08 | 5.13 | 1.79 | 5.73 | 6.63 | 5.99 | 3.64 | 5.73
ATTTGTAGGTTAAGGGTCATTCAGGTTGGTTCGC | 5.48 | 5.5 | 4.38 | 4.97 | 2.76 | 6.21 | 11.5 | 9.95 | 11.8 | 12.1
CGTCAAAGTTGAACTAAGGTAACGTAAAGCACGC | 2.71 | 3.29 | 3.88 | 1.57 | 0.134 | 2.26 | 1.45 | 2.65 | 0.653 | 2.03
CCGACTGGGGCATAAGATTACCATAAGCCAGCCC | -0.495 | -0.33 | -0.319 | -0.411 | -1.33 | 0.114 | 1.12 | 0.921 | -0.305 | 0.461
CCTGCTTGGTCAATGGTCAGCTAAAGCAGCTCGC | -0.266 | -0.183 | -0.536 | -0.566 | -0.491 | -0.243 | -0.553 | 0.82 | -0.904 | 0.17
TAGCCTAGGTCAGATCGGGACAGTATACGCTATA | 3.31 | 1.3 | -0.0323 | 1.07 | -0.146 | 1.82 | 0.86 | 0.922 | 0.0788 | 0.727
ATATGTAGGTTACCTCCGGGTCATTCAGGCTATG | 2.86 | 5.14 | 1.84 | 3.15 | 0.804 | 4.5 | 5.68 | 4.82 | 2.2 | 4.09
ATATGTAGGTTACATCCGGGTCATGCAGGCTATG | 2.18 | 3.82 | 0.802 | 2.38 | 0.427 | 4.45 | 6.06 | 5.18 | 2.64 | 4.3

Sequence | PBM binding z-score [1] | PBM binding z-score [2] | PBM binding z-score [3] | PBM binding z-score [4] | PBM binding z-score [5] | PBM binding z-score [6] | PBM binding z-score [7] | PBM binding z-score [8] | PBM binding z-score [9] | PBM binding z-score [10]
AGTCAAAGTTCATTAGGTAACGTAAGATTCAGCT | 5.94 | 6.16 | 5.2 | 3.29 | 1.67 | 4.63 | 6.37 | 6.16 | 3.38 | 5.54
ACTTACGGGTCAACGAGGTTATAGCTCGCGTATA | 7.28 | 5.05 | 0.77 | 4.4 | 0.524 | 5.72 | 5.51 | 5.57 | 2.36 | 4.17
TTACCAAGGTGAAGGTCGTTCATCCCTCTGTAGA | 1.75 | 2.56 | 0.0622 | 1.51 | -0.519 | 2.77 | 3.06 | 4.13 | 2.5 | 3.8
CCTTACGGGTCACTGGCAGGTTATAGCATTTGGA | 5.13 | 4.36 | 0.174 | 3.52 | -0.315 | 5.15 | 4.06 | 4.83 | 1.9 | 3.26
TCTCGCAGGACACGAAGGTCAGAGCTTTCCAGAG | 1.36 | 1.16 | 0.275 | 1.43 | -0.948 | 1.92 | 0.556 | 1.75 | 1.75 | 1.74
AGTCAAAGTTCATCTAGGTAAAGTAAGATATGCT | 7.01 | 5.97 | 5.01 | 4.24 | 1.97 | 5.14 | 7.07 | 6.73 | 3.75 | 5.54
AGTCAAAGTTCACTAGGTAACGGAAGATTCAGCT | 4.46 | 5.19 | 2.4 | 3.15 | 1.03 | 4.82 | 6.78 | 6.56 | 3.1 | 5.71
ATCGAAAGGTCGTGAGGTCAGTATACAGAAAGGC | 6.58 | 5.12 | 1.48 | 4.57 | 1.04 | 5.7 | 5.27 | 5.25 | 2.05 | 3.65
CGTCCAAGGTCAGCAGGTTAGTGAAAGCGACGTG | 4.92 | 3.23 | -0.206 | 2.36 | -0.346 | 4.15 | 2.77 | 3.33 | 0.363 | 1.88
TCGAGTAGATTAGGGGCATTCAGAATGGCGTCGA | -0.41 | -0.292 | -0.833 | 0.457 | -0.772 | 0.269 | -0.0813 | 0.334 | 0.917 | 0.699
ATCTCTAGGTAAGATTCAGTTCAGTGAAGAACGC | 0.354 | 0.48 | 0.604 | 0.249 | 0.778 | 0.179 | -0.128 | 0.299 | 0.045 | 0.492
TCGCCTAGGTCAGATCGGGCCAGTATACGCTATA | 1.75 | 1.2 | -0.481 | 0.65 | -0.762 | 1.71 | 0.474 | 1.19 | 1.68 | 1.28
CCTTACGGGTCACTCCAGGTTAGAGCATCGGAGT | 4.5 | 6.91 | 0.78 | 4.42 | 0.148 | 4.23 | 3.19 | 3.7 | 0.828 | 2.54
CCTACTGGGCCATTCAGAGGTCATTGAGCATATG | 2.93 | 4.74 | 6.54 | 3.65 | 0.261 | 4.02 | 2.49 | 3.28 | 1.01 | 2.38
ATCTCTAGGTAACCAATTTCAGTGAATGCCGAAC | 0.444 | 0.64 | 0.561 | 0.348 | 1.28 | 0.596 | 0.441 | 0.547 | 0.162 | 0.306
CGTCCAAGGTCAGCAGGTCAATGAAAGCGACGTG | 6.32 | 4.32 | 0.919 | 3.56 | -0.0922 | 5.37 | 5.19 | 5.03 | 1.33 | 3.38
ACTATTAGTTGAGACGAGGGCAACTGATAGGTTG | 0.629 | -0.0348 | 0.074 | -0.0916 | -0.0432 | 0.621 | 0.7 | 0.45 | 0.365 | 0.668
ACTTACGGGTCAACGAGGTTCTAGCACGCGTATA | 6.65 | 4.04 | 0.325 | 3.66 | 0.336 | 5.59 | 5.12 | 4.83 | 1.82 | 3.67
TAGCCTAGGTCAGATCGGGCCAGTAAACGCTATA | 2.02 | 1.16 | -0.524 | 0.637 | -0.2 | 1.5 | 0.341 | 0.516 | -0.817 | -0.377
CTAGACAGGTGAAAGGTAACTCAGTCTGGTACGC | 0.53 | 0.864 | -0.332 | 0.732 | -0.56 | 3.4 | 6.11 | 6.66 | 5.12 | 6.47
AGAACGACGGCAATGAGTTGATAGCACGGGTGGC | -0.823 | -0.86 | -0.973 | -1.01 | -0.907 | -0.728 | 0.71 | -0.672 | -0.309 | -0.536
CCTACTGGGCCACGAAAGGTCATTGACTCAGTGA | 4.14 | 5.29 | 4.5 | 4.65 | 0.406 | 5 | 4.93 | 4.87 | 2.71 | 4.15
